The panel holds about 83,000 compounds, 20% with a hit somewhere; the sample as a whole holds those more often.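 Plates (96-well) were seeded with cells, treated with compound at one concentration, and incubated for 48 hours before percent growth was determined.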 The source made the active and inactive calls. The calls were made as follows: active = growth percent below 10; inactive = the rest.
Legend:
Test in all cases: NCI-60 one-dose screen, 48 h (100 = growth as untreated, 0 = no growth, -100 = all killed)
Settings in all cases: 10 µM unless noted
[1] = system: T-47D breast
[2] = system: BT-549 breast
[3] = system: MDA-MB-435 melanoma
[4] = system: SW-620 colon
[5] = system: MCF7 breast
[6] = system: HCT-116 colon
[7] = system: HCC-2998 colon
[8] = system: KM12 colon

Measured: growth

CCCCC[C@H]1CC=C2C(=O)C=C[C@@H]2CC=CCCCC(=O)O[C@@H](CCCCC)CC=C2C(=O)C=C[C@@H]2CC=CCCCC(=O)O[C@@H](CCCCC)CC=C2C(=O)C=C[C@@H]2CC=CCCCC(=O)O1
active: [1] -10.2% [8.75 µM] | [2] -37.7% [8.75 µM] | [3] -31.8% [8.75 µM] | [4] 2.25% [8.75 µM] | [5] 5.55% [8.75 µM] | [6] -89.8% [8.75 µM] | [7] -38.7% [8.75 µM] | [8] -41% [8.75 µM]

COc1cc2[nH]c(C(=O)c3cc(OC)c(OC)c(OC)c3)c(N)c2cc1C#CC1CC1
inactive: [1] 32.8% | [2] 53.4% | [4] 22.5% | [5] 17.6% | [6] 19.1% | [7] 66.1% | [8] 18%
active: [3] 2.06%

CC(C)(C)c1cc(-n2c(-c3ccc(Cl)cc3)nc3cc(C(=O)Nc4ccc(Cl)cc4)ccc32)n[nH]1
inactive: [1] 25.2% | [2] 58.7% | [3] 73.3% | [4] 55.9% | [5] 38.5% | [6] 28.2% | [7] 63.9% | [8] 25.9%

CCN(CC)CCCCCCNc1ccnc2cc(Cl)ccc12
inactive: [1] 91% | [2] 86.3% | [3] 88.5% | [4] 83.3% | [5] 82.7% | [6] 59.1% | [7] 107% | [8] 84.9%

Fc1ccc(Nc2nnc(-c3ccc(Cl)cc3)o2)cc1
inactive: [1] 66.2% | [2] 99% | [3] 111% | [4] 105% | [5] 75.4% | [6] 85.1% | [7] 98.9% | [8] 97.8%

COC(=O)[C@]12CC[C@@H](C)[C@H](C)[C@@H]1C1=CC[C@@H]3[C@@]4(C)C[C@@H](O)OC[C@](C)(C=O)C4C(=O)C[C@@]3(C)[C@]1(C)CC2 (some centres not stated)
inactive: [4] 17%
active: [1] -4.48% | [2] -10.1% | [3] 2.15% | [5] 6.16% | [6] -44.4% | [7] 6.06% | [8] 6.15%

Cc1ccccc1-c1nc(C(Cl)Cl)nc2cc(-c3ccccc3)nn12
inactive: [1] 40.1% | [2] 92.9% | [3] 56.6% | [4] 53.5% | [5] 64% | [6] 55% | [7] 69.2% | [8] 36.5%

CNC(=O)c1cc(Oc2ccc3nc(NC(=O)Nc4ccc(Cl)cc4)sc3c2)ccn1
inactive: [1] 44% | [2] 102% | [3] 64.1% | [4] 101% | [5] 69.5% | [6] 47.3% | [7] 86.5% | [8] 70%

COc1cccc(-c2nn(-c3ccccc3)cc2-c2ccnc(NCCNS(=O)(=O)c3ccc(C(F)(F)F)cc3)c2)c1
inactive: [3] 13.2% | [4] 28.4% | [5] 11.1% | [6] 14.7% | [7] 13.7% | [8] 14.7%
active: [1] 3.99% | [2] -29.3%

OCCNc1nc(Nc2ccc(Cl)c(Cl)c2)nc2ccccc12
active: [7] -37.9%
inactive: [1] 67.9% | [2] 77.8% | [3] 50% | [4] 28.6% | [5] 30.3% | [6] 29.7% | [8] 35.5%

CC(=O)O[C@H]1CC[C@@]2(C)[C@@H](CC[C@@H]3[C@@H]2CC(=O)[C@@]2(C)[C@H]3C[C@@H](C3CCCC3=O)[C@@H]2C(C)=O)C1 (some centres not stated)
inactive: [1] 91.1% | [2] 103% | [3] 118% | [4] 111% | [5] 98.2% | [6] 90.1% | [7] 107% | [8] 106%

C=C1C(=O)O[C@H]2[C@H]1CC/C(COC(=O)NCCc1c[nH]c3ccccc13)=C\CC[C@@]1(C)O[C@@H]21
active: [1] -36.9% | [2] -12.9% | [4] -33.2% | [5] 6.64% | [6] -89.1%
inactive: [3] 42% | [7] 94.7% | [8] 89.6%

N#C/C(=C\c1ccc(-c2ccc(Br)cc2)o1)c1nc(-c2ccco2)cs1
active: [1] -26.4%
inactive: [2] 98% | [3] 98.2% | [4] 95.6% | [5] 15.4% | [6] 95.6% | [7] 34.1% | [8] 59.4%

CC(=O)Cc1nsc(NC(=O)c2ccoc2COc2ccccc2)n1
inactive: [1] 105% | [2] 94% | [3] 107% | [4] 105% | [5] 98.2% | [6] 98% | [7] 103% | [8] 100%

— PubChem BioAssay (NCI)
